# From PMC4552634, “A New Set of Chemical Starting Points with Plasmodium falciparum Transmission-Blocking Potential for Antimalarial Drug Discovery” (PLoS ONE, 2015)
# In all, about 13,000 compounds went through this assay and about 3,200 (25%) showed an effect of 50% or more. The list shows a part of the results.
# Test system: P. falciparum stage V gametocytes
# Parameters: BacTiter-Glo ATP luminescence viability of purified stage V gametocytes in 384-well plates, per cent inhibition versus DMSO
# Details: 48 h, 5 µM; inhibitor
row,SMILES,% Inhibition
1,Cc1ccc(Cn2nc(N3CCNCC3)ccc2=O)cc1NC(=O)Nc1ccc(-c2ccccc2)cc1 [TCMDC-132580],107.8%
2,COCCOc1nc(N)nc2ncc(Cc3cc(OC)ccc3OC)c(C)c12 [TCMDC-137754],36.3%
3,CCCCc1ccc(C(=O)NC2CCN(C[C@H](O)c3ccnc4ccc(OC)cc34)CC2)cc1 [TCMDC-141040],-10.19%
4,COc1ccc(C(=O)Nc2cc(Cl)c3c(c2)C2CCCN2CC3)cc1C(F)(F)F (stereo not drawn) [TCMDC-139417],-51.32%
5,Cc1cccc2[nH]c(-c3ccc(-c4ccc(CN5CCCCC5)cc4)cc3)nc12 [TCMDC-133901],-1.455%
6,CC(CO)(CO)NCc1cc2ccc3ccsc3c2c2ccccc12 [TCMDC-137753],1.403%
7,Cc1cc(N[C@@H](Cc2ccccc2)C(=O)Nc2ccccc2)nc(NCCc2ccc(F)cc2)n1 [TCMDC-134790],26.02%
8,Cn1nc(C(=O)N2CCC(c3[nH]ncc3Cc3ccccc3)CC2)c2ccccc2c1=O [TCMDC-124642],16.79%
9,CCn1c(-c2nonc2N)nc2c(-c3ccccc3)ncc(OCCCCNCCc3ncc[nH]3)c21 [TCMDC-136000],104.7%
10,CN(C)CCNc1cc(-c2ccc3ccccc3c2)nc2ccccc12 [TCMDC-124260],3.28%
11,COc1ccc(N2C(=O)c3c(c4ccccc4n3C)C2c2ccccc2O)cc1 (stereo not drawn) [TCMDC-124403],-39.6%
12,CC(=O)c1cccc(NC(=O)N2CCCN(CCCCCNC(=O)/C=C/c3ccc(Cl)c(Cl)c3)CC2)c1 [TCMDC-135752],-19.76%
13,Oc1ccc(CCNc2nc(NCc3ccccc3-c3cccc(Cl)c3)nc(N3CCNCC3)n2)cc1 [TCMDC-133784],-2.358%
14,CC[C@H]1CN2CC[C@@H]1C[C@@H]2[C@@H](O)c1cc(-c2ccc(F)cc2)nc2ccc(OC)cc12 [TCMDC-141379],96.07%
15,CC(C)(C)c1cc(N=NC(=O)c2ccncc2)cc(C(C)(C)C)c1O [TCMDC-123490],-20.54%
16,COc1cccc2c(NCc3ccccc3)nc(NCCCN3CCCCC3C)nc12 (stereo not drawn) [TCMDC-137782],79.04%
17,N#Cc1ccc(CN2CCCN(c3ccc(NC(=O)c4ccc(F)cc4)cc3)CC2)cc1 [TCMDC-134984],-24.83%
18,c1cncc(-c2cccc(CNc3nccc(Nc4ccc(OCCN5CCOCC5)cc4)n3)c2)c1 [TCMDC-134667],2.743%
19,O=C(NC1CCC(N2CCC(O)(c3ccc(F)cc3)CC2)CC1)c1cc2ccccc2[nH]1 (stereo not drawn) [TCMDC-132887],9.268%
20,COc1ccc(OC)c(CC2c3ccc(Br)c(O)c3CCN2C)c1 (stereo not drawn) [TCMDC-137439],12.74%
21,CN1CCN(c2cccc(-c3nnc(-c4ccc(OCC(=O)NCc5cccc(C(F)(F)F)c5)c([N+](=O)[O-])c4)o3)c2)CC1 [TCMDC-134941],-68.92%
22,CN(C)CCNCc1cccc(-c2cccc(-c3nc4ccccc4[nH]3)c2)c1 [TCMDC-132680],40.55%

row,SMILES,% Inhibition
1,COc1cc(Cc2cnc(N)nc2N)cc(OCCCCC2SC(=O)NC2=O)c1OC (stereo not drawn) [TCMDC-137185],-7.728%
2,COCc1nc(N)nc(N)c1-c1ccc(Cl)c(Cl)c1 [TCMDC-137373],-9.797%
3,Cc1cccc(NC(=O)Nc2ccc(I)c(OCCN(C)C)c2)c1C [TCMDC-139124],-5.088%
4,Cc1cc(N2CCCCC2)nc2ccc(NC(=O)c3cccc([N+](=O)[O-])c3)cc12 [TCMDC-124423],6.095%
5,COc1cc(NC(=O)c2sc(-c3ccc(Cl)cc3)cc2NC(=O)c2ccncc2)ccc1OCCN1CCCC1 [TCMDC-135398],121.8%
6,O=C(/C=C/c1ccc(Cl)c(Cl)c1)NCCCCCN1CCC(NC(=O)Nc2ccc(Cl)cc2Cl)CC1 [TCMDC-135729],-21.32%
7,Cc1cc2nc(-c3ccc(C(=O)NCc4ccc(Cl)c(Cl)c4)cc3)[nH]c2cc1C [TCMDC-140430],14.5%
8,O=C(COc1ccc(Cl)c(Cl)c1)NCCCCCN1CCCN(C(=O)Nc2cc(Cl)cc(Cl)c2)CC1 [TCMDC-136293],78.53%
9,CC(C)CNCc1ccc(-c2ccc(CNC3CCN(Cc4ccccc4)CC3)cc2)cc1 [TCMDC-140488],73.02%
10,Cc1ccc(Cn2ncc(NC3CCNCC3)c(Cl)c2=O)cc1NC(=O)Nc1ccc(-c2ccccc2)cc1 [TCMDC-141929],95.66%
11,COc1cc(SC)ccc1C(=O)N1CC(C)CC(C)C1 (stereo not drawn) [TCMDC-123656],27.35%
12,Cc1ccc2nc(Nc3ccc(Nc4nc5ccc(C)cc5[nH]4)c(C)c3)[nH]c2c1 [TCMDC-131952],-70.19%
13,CC(C)CNCc1ccc(-c2ccc(CN(C(=O)NC3CCCCC3)C3CCN(Cc4ccccc4)CC3)cc2)cc1 [TCMDC-140635],103.7%
14,COc1ccc2ncc(F)c(CCN3C[C@H](CNCc4cc(F)c5c(c4)NC(=O)CO5)[C@H](O)C3)c2n1 [TCMDC-136203],28.74%
15,Clc1cccc(C=NNc2nc(Nc3ccccc3)nc(Nc3ccccc3)n2)c1 [TCMDC-125798],24.55%
16,C=Cc1ccccc1C1(O)CCN(CCCCNC(=O)c2ccc(-c3ccc(C#N)cc3)cc2)CC1 [TCMDC-135786],28.95%
17,Cc1ccc2c(c1)nc(N)n2C[C@H](O)c1ccccc1 [TCMDC-138693],42.68%
18,Cc1cc(NCCC(=O)NCc2cccc(F)c2)nc(NCCc2ccc(F)cc2)n1 [TCMDC-134781],71.46%
19,Cc1ccoc1C(=O)Nc1cccc(-c2cccc(-c3nc4ccccc4[nH]3)c2)c1 [TCMDC-136834],-43.19%
20,O=C(/C=C/c1ccc(Cl)c(Cl)c1)N1CCC(CN2CCC(c3c(-c4ccccc4)[nH]c4ccccc34)CC2)CC1 [TCMDC-140653],54.21%
21,CC[C@H](C)CNC(=O)c1cccc(-c2cccc(CN3CCC(N4CCCC4)CC3)c2)n1 [TCMDC-134224],16.22%
22,COc1ccc2nccc([C@@H](O)CN3CCC(NC(=O)C(c4cc5ccccc5o4)N4CCN(C(c5ccccc5)c5ccccc5)CC4)CC3)c2c1 (stereo partly drawn) [TCMDC-140990],16.51%

row,SMILES,% Inhibition
1,COc1ccc(CCN2CCC(Nc3nc4ccccc4n3CCc3ccc(OC)cc3)CC2)cc1 [TCMDC-123918],9.396%
2,O=C(Nc1ccccc1)Nc1cccc(-c2cccc(-c3nc4ccc(F)cc4[nH]3)c2)c1 [TCMDC-133154],-14.02%
3,CN(C)CCN(C)Cc1ccc(-c2cccc(-c3nc4ccccc4[nH]3)c2)cc1 [TCMDC-132567],5.675%
4,O=C(Nc1ccc(-c2cccc(-c3nc4ccc(C(F)(F)F)cc4[nH]3)c2)cc1)c1ccc(=O)[nH]n1 [TCMDC-137032],18.19%
5,CC1CN(c2cnn(Cc3cccc(NC(=O)Nc4ccc(-c5ccccc5)cc4)c3)c(=O)c2Cl)CC(C)N1 (stereo not drawn) [TCMDC-141935],-13.22%
6,Cc1cccc2nc(-c3ccc(-c4ccc(CN5CCN(CC6CCCN(C)C6)CC5)cc4)s3)[nH]c12.O=C(O)C(F)(F)F (stereo not drawn) [TCMDC-133899],90.54%
7,Cc1cc(C)c(NC(=O)N[C@H]2CCN(CCCCCNC(=O)/C=C/c3ccc(Cl)c(Cl)c3)C2)c(C)c1 [TCMDC-139513],86.25%
8,CCc1cc2c(cc1CC)CC(NC[C@@H](O)c1ccc(O)c3[nH]c(=O)ccc13)C2 [TCMDC-138894],-46.2%
9,O=C(Nc1ccc(-c2cccc(-c3nc4ccc(C(F)(F)F)cc4[nH]3)c2)cc1)c1csnn1 [TCMDC-136903],-25.31%
10,O=C(Cc1cnc[nH]1)Nc1ccc(-c2cccc(-c3nc4ccc(C(F)(F)F)cc4[nH]3)c2)cc1 [TCMDC-136949],9.618%
11,Cc1nc2ccc(Nc3nccc(-c4c(-c5cccc(NC(=O)c6c(F)cccc6F)c5)nn5ccccc45)n3)cc2nc1C [TCMDC-135906],-53.2%
12,Cc1cccc(C(=O)Nc2ccc(N3CCCN(Cc4cccc(O)c4)CC3)cc2)c1 [TCMDC-134958],-89.08%
13,Oc1cc(Nc2ccnc3cc(I)ccc23)c(F)cc1Cl [TCMDC-138386],-3.325%
14,COc1cccc(CN2CCC(N3CCc4cc(NC(=O)c5cc(C)on5)ccc43)C2)c1OC (stereo not drawn) [TCMDC-135077],7.17%
15,CN1CCC(NCc2ccc(-c3cccc(S(=O)(=O)NCCc4ccccn4)c3)cc2)CC1 [TCMDC-132239],62.99%
16,Cc1cccc2[nH]c(-c3cccc(-c4ccc(CN5CCN(CCO)CC5)cc4)c3)nc12 [TCMDC-133026],5.684%
17,CN(C)c1cccc2c(S(=O)(=O)Nc3cccc(CCN4CCC(N5CCCCC5)CC4)c3)cccc12 [TCMDC-134066],76.83%
18,Cc1ccc2nc(-c3ccc(C=CC(=O)NC4CCN(Cc5ccccc5)CC4)cc3)[nH]c2c1 [TCMDC-140401],2.225%
19,COc1ccc(N2CCN(CCCCNC(=O)c3ccc(NC(=O)c4cc(C(F)(F)F)cc(C(F)(F)F)c4)cc3)CC2)c(OC)c1 [TCMDC-138227],7.888%
20,Cc1cc(-c2ccc(NC(=O)N3CCc4cc(Br)c(N5CCN(C)CC5)cc43)cc2)ccc1C#N [TCMDC-139293],-18.89%
21,O=C1C2=C(Nc3ccccc3SC2c2ccccc2)c2ccccc21 (stereo not drawn) [TCMDC-123496],22.47%
22,CC1(C)Cc2c([nH]c3ccccc23)C(CCCCCCCCC2=NC(C)(C)Cc3c2[nH]c2ccccc32)=N1 [TCMDC-137565],110.1%
